Measurements taken from PubChem BioAssay AID1159580 (chemical genetic matrix, 2015).
Out of some 5,500 compounds screened, about 2,000 (36%) were called active. Another 18% or so got no clear call; they are omitted. No stated cut-off is given here; in the data, active means normalized growth mostly below about 0.91 (no sharp cut-off); inconclusive means no clear call, values can overlap the other calls; inactive means mostly above about 0.92. This is one part of the list.

Experiment: chemical genetic growth profiling, strain panel (AID 1159580);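 further: tested at 20 µM; growth read once vehicle control cultures reached saturation at 30 °C; 1 = growth at the plate median or of vehicle wells; lower values mean less growth of the strain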
Settings: S. cerevisiae deletion strains, growth OD

Measured: normalized growth

O=S(=O)(O)O
inactive: locus YAL021C, strain ccr4, active compounds read low 0.973 | locus YAL026C, strain drs2, active compounds read low 0.983 | locus YAL030W, strain snc1, active compounds read low 0.985 | locus YBL061C, strain skt5, active compounds read low 0.975 | locus YBR009C, strain hhf1, active compounds read low 0.991 | locus YBR023C, strain chs3, active compounds read low 0.98 | locus YBR171W, strain sec66, active compounds read low 0.961 | locus YBR231C, strain swc5, active compounds read low 0.976 | locus YBR279W, strain paf1, active compounds read low 0.985 | locus YCL011C, strain gbp2, active compounds read low 0.965 | locus YCL016C, strain dcc1, active compounds read low 0.981 | locus YCL061C, strain MRC1, active compounds read low 0.993 | locus YCL069W, strain vba3, active compounds read low 0.969 | locus YCR088W, strain abp1, active compounds read low 0.956 | locus YDL005C, strain med2, active compounds read low 0.954 | locus YDL040C, strain nat1, active compounds read low 0.988 | locus YDR001C, strain nth1, active compounds read low 0.987 | locus YDR069C, strain doa4, active compounds read low 0.964 | locus YDR137W, strain rgp1, active compounds read low 1.01 | locus YDR159W, strain sac3, active compounds read low 0.985 | locus YDR195W, strain ref2 1 | locus YDR297W, strain sur2, active compounds read low 0.976 | locus YDR334W, strain swr1, active compounds read low 0.976 | locus YDR335W, strain msn5, active compounds read low 0.978 | locus YDR392W, strain spt3, active compounds read low 0.914 | locus YEL003W, strain gim4, active compounds read low 0.988 | locus YEL037C, strain rad23, active compounds read low 0.969 | locus YEL061C, strain CIN8 (second series), active compounds read low 0.971 | locus YER015W, strain faa2, active compounds read low 0.975 | locus YER016W, strain bim1, active compounds read low 0.983 | locus YER111C, strain swi4, active compounds read low 0.967 | locus YER155C, strain BEM2 (second series), active compounds read low 0.976 | locus YFR010W, strain ubp6, active compounds read low 0.973 | locus YGL167C, strain pmr1, active compounds read low 0.973 | locus YGL173C, strain kem1, active compounds read low 0.962 | locus YGL227W, strain vid30, active compounds read low 0.961 | locus YGL240W, strain doc1, active compounds read low 0.982 | locus YGL253W, strain hxk2, active compounds read low 0.969 | locus YHR013C, strain ard1, active compounds read low 0.96 | locus YHR027C, strain rpn1, active compounds read low 0.978 | locus YHR030C, strain SLT2, active compounds read low 1.04 | locus YHR079C, strain IRE1, active compounds read low 1.06 | locus YHR142W, strain chs7, active compounds read low 0.961 | locus YJL092W, strain hpr5, active compounds read low 0.95 | locus YJL095W, strain BCK1 (second series), active compounds read low 0.981 | locus YJL095W, strain BCK1, active compounds read low 1.06 | locus YJL115W, strain asf1, active compounds read low 0.981 | locus YJL129C, strain trk1, active compounds read low 0.961 | locus YJL154C, strain vps35, active compounds read low 0.977 | locus YJL164C, strain tpk1, active compounds read low 0.983 | locus YJL166W, strain qcr8, active compounds read low 0.977 | locus YJL187C, strain SWE1, active compounds read low 0.981 | locus YJR066W, strain TOR1, active compounds read low 0.967 | locus YKL160W, strain elf1, active compounds read low 0.987 | locus YKR026C, strain gcn3, active compounds read low 0.975 | locus YKR091W, strain srl3, active compounds read low 0.977 | locus YLL001W, strain dnm1, active compounds read low 0.992 | locus YLL026W, active compounds read low 0.966 | locus YLL041C, strain sdh2, active compounds read low 0.988 | locus YLR027C, strain aat2, active compounds read low 0.985 | locus YLR113W, strain HOG1, active compounds read low 0.992 | locus YLR221C, strain rsa3, active compounds read low 0.979 | locus YLR258W, strain gsy2, active compounds read low 0.98 | locus YLR262C, strain YPT6 (second series), active compounds read low 1 | locus YLR320W, strain mms22, active compounds read low 0.969 | locus YLR342W, strain FKS1, active compounds read low 0.955 | locus YLR357W, strain rsc2, active compounds read low 0.951 | locus YLR370C, strain arc18, active compounds read low 0.965 | locus YLR384C, strain iki3, active compounds read low 0.977 | locus YML120C, strain ndi1, active compounds read low 0.979 | locus YMR058W, strain fet3, active compounds read low 0.985 | locus YMR125W, strain sto1, active compounds read low 0.944 | locus YMR129W, active compounds read low 0.99 | locus YMR205C, strain PFK2, active compounds read low 0.976 | locus YMR231W, strain pep5, active compounds read low 0.956 | locus YNL071W, strain lat1, active compounds read low 0.959 | locus YNL183C, strain NPR1, active compounds read low 0.986 | locus YNL209W, strain ssb2, active compounds read low 0.975 | locus YNL248C, strain rpa49, active compounds read low 0.978 | locus YNL322C, strain KRE1 (second series), active compounds read low 0.966 | locus YNR049C, strain mso1, active compounds read low 0.983 | locus YOR001W, strain rrp6, active compounds read low 0.964 | locus YOR070C, strain gyp1, active compounds read low 0.974 | locus YOR080W, strain dia2, active compounds read low 0.968 | locus YOR083W, strain WHI5, active compounds read low 0.986 | locus YOR106W, strain vam3, active compounds read low 0.934 | locus YOR231W, strain MKK1, active compounds read low 1.02 | locus YOR265W, strain rbl2, active compounds read low 0.981 | locus YOR270C, strain vph1, active compounds read low 1 | locus YOR290C, strain snf2, active compounds read low 0.982 | locus YPL051W, strain arl3, active compounds read low 0.981 | locus YPL078C, strain atp4, active compounds read low 0.982 | locus YPL106C, strain sse1, active compounds read low 0.946 | locus YPL240C, strain hsp82, active compounds read low 0.957 | locus YPL256C, strain CLN2, active compounds read low 1.06
